# Legend:
# Test in all cases: DAPPL (digital affinity profiling via proximity ligation, sequencing); 10 mM Tris-HCl pH 7.5, 50 mM NaCl, 1 mM DTT, 4% glycerol, room temperature, 30 min; GST-TFs on glutathione beads, 16-mer random dsDNA library, 0.1% formaldehyde crosslink after washing; high values mean tight binding
# Conditions in all cases: protein: recombinant; tags: N-terminal GST; dsDNA, one strand shown
# FLI1 = biological target: T1, FLI1 (Homo sapiens, UniProt Q01543 1-452)
# T1 sequence: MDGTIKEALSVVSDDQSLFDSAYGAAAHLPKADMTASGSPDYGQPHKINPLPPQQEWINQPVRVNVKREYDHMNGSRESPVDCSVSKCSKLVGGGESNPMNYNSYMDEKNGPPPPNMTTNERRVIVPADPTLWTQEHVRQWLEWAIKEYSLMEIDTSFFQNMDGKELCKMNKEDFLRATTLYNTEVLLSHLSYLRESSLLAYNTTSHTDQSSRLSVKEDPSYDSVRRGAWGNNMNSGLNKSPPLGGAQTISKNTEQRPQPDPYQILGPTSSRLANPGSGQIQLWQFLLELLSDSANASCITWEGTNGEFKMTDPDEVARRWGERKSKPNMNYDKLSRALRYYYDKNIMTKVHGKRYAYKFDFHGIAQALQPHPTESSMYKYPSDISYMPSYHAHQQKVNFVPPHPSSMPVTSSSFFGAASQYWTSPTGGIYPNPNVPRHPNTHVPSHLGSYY
# Outline: (§1)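 Yeast served to express human transcription factors as GST fusions, which were then captured on glutathione beads and labelled with DNA barcodes. Pooled with a tag-only sample, they were incubated with 200 nmole of a 16-mer random double-stranded DNA library for 30 min at room temperature in Tris/NaCl/DTT/glycerol buffer, washed, crosslinked with 0.1% formaldehyde, ligated by proximity, amplified by PCR and sequenced. Dividing each hexamer's read frequency for a factor by its frequency for the tag-only sample gives the binding signal.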
# ELK1 = biological target: T2, ELK1 (Homo sapiens, UniProt P19419 1-428)
# T2 sequence: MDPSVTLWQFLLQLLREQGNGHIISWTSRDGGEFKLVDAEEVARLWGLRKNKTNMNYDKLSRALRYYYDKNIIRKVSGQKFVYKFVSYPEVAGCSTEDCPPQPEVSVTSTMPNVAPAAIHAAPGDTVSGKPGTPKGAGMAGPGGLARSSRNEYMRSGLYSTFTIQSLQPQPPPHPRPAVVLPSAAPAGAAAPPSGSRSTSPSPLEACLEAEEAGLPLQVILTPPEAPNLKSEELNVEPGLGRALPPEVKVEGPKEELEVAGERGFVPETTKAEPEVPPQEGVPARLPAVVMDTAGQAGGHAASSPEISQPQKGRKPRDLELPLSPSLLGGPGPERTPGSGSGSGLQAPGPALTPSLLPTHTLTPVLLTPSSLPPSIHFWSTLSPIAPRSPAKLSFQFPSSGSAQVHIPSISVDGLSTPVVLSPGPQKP
# Outline: as §1
# GABPA = biological target: T3, GABPA (Homo sapiens, UniProt Q06546 1-454)
# T3 sequence: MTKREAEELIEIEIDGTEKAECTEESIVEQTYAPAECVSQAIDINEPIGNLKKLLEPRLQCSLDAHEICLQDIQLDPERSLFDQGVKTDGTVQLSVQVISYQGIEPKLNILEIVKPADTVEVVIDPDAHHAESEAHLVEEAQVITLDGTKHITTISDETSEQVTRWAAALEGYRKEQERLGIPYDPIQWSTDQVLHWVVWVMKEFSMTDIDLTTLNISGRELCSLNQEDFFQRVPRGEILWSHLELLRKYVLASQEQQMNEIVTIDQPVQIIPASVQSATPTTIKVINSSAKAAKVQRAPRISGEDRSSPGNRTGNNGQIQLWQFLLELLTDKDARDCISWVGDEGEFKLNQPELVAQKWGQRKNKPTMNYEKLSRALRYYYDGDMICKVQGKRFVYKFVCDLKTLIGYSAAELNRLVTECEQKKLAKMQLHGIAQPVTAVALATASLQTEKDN
# Outline: as §1
# ERG = biological target: T4, ERG (Homo sapiens, UniProt P11308 1-479)
# T4 sequence: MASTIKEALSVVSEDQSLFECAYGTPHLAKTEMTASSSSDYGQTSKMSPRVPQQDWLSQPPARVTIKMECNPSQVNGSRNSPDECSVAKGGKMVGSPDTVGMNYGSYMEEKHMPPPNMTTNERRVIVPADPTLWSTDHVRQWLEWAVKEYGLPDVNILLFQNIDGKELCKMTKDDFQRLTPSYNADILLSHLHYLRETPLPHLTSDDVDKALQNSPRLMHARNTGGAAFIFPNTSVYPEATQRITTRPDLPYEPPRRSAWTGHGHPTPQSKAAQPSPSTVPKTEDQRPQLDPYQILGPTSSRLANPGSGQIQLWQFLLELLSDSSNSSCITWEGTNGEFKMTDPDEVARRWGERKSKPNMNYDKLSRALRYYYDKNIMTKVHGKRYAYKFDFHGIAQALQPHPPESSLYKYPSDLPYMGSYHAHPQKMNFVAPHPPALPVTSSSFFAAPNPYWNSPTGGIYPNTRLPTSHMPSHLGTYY
# Outline: as §1
# ELF1 = ELF1 (Homo sapiens, UniProt P32519 1-619)
# Outline: as §1
# ELK3 = biological target: T5, ELK3 (Homo sapiens, UniProt P41970 1-407)
# T5 sequence: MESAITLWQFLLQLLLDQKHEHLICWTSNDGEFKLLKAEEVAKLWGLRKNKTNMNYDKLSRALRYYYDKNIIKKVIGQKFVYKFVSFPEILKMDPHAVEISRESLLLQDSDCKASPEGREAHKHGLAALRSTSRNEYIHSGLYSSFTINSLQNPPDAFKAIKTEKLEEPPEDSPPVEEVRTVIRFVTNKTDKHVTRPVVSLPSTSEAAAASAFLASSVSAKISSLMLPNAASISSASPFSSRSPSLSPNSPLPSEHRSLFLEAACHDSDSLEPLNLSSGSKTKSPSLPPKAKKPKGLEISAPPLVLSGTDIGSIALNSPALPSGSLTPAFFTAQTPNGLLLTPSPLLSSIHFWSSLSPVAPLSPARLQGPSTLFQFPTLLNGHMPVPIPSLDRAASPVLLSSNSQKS
# Outline: as §1
# SPIC = biological target: T6, SPIC (Homo sapiens, UniProt Q8N5J4 1-248)
# T6 sequence: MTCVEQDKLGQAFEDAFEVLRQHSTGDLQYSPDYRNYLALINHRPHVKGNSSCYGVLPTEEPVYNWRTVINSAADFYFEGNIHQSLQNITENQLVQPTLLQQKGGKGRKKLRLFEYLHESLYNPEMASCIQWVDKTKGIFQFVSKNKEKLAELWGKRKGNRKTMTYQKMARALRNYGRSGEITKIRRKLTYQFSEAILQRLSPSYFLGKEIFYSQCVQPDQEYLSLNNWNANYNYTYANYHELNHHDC
# Outline: as §1
# ELF4 = ELF4 (Homo sapiens, UniProt Q99607 1-663)
# Outline: as §1
# ETV2 = biological target: T7, ETV2 (Homo sapiens, UniProt O00321 1-342)
# T7 sequence: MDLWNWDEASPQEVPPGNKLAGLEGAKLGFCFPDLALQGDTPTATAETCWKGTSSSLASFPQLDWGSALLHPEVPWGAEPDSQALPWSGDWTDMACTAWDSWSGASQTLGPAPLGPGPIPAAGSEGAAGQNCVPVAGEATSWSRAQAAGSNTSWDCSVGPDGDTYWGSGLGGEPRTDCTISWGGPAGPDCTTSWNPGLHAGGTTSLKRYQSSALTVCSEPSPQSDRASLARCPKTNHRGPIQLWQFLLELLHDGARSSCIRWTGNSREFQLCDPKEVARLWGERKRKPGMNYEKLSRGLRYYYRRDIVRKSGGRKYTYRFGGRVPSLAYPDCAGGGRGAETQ
# Outline: as §1
# ELF3 = biological target: T8, ELF3 (Homo sapiens, UniProt P78545 1-371)
# T8 sequence: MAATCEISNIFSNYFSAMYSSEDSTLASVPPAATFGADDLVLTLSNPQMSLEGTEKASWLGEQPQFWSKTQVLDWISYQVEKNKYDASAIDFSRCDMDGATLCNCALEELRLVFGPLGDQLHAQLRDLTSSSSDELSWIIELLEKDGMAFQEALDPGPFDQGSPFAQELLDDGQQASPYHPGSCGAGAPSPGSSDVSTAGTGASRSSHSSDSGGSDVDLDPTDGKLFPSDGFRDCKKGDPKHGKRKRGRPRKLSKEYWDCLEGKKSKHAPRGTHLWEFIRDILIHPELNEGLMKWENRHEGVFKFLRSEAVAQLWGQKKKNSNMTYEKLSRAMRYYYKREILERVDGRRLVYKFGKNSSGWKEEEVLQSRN
# Outline: as §1
# ERF = biological target: T9, ERF (Homo sapiens, UniProt P50548 1-548)
# T9 sequence: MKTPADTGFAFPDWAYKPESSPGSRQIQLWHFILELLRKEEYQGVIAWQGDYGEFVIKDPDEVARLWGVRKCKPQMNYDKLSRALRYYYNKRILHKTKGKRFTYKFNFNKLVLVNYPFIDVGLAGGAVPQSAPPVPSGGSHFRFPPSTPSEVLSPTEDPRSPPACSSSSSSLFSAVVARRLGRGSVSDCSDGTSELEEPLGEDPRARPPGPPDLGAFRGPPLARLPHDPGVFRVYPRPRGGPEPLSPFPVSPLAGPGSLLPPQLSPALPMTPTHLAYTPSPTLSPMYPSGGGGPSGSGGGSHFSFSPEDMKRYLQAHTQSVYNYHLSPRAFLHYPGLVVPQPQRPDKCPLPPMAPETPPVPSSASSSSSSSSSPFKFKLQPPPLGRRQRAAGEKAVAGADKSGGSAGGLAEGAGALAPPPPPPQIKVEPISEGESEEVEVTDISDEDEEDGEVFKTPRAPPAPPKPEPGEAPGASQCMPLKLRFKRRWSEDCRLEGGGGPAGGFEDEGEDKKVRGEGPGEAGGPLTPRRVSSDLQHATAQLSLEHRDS
# Outline: as §1
# ETV3L = biological target: T10, ETV3L (Homo sapiens, UniProt Q6ZN32 1-361)
# T10 sequence: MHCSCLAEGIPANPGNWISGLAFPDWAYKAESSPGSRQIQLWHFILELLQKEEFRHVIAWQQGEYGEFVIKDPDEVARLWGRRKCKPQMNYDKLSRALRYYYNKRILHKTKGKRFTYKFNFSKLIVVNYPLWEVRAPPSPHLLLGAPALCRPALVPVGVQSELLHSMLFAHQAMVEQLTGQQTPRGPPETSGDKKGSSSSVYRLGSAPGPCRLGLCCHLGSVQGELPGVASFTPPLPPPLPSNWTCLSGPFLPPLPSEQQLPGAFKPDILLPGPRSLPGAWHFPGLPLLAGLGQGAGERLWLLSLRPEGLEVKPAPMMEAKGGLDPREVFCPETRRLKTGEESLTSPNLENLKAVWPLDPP
# Outline: as §1
# ETS2 = biological target: T11, ETS2 (Homo sapiens, UniProt P15036 1-469)
# T11 sequence: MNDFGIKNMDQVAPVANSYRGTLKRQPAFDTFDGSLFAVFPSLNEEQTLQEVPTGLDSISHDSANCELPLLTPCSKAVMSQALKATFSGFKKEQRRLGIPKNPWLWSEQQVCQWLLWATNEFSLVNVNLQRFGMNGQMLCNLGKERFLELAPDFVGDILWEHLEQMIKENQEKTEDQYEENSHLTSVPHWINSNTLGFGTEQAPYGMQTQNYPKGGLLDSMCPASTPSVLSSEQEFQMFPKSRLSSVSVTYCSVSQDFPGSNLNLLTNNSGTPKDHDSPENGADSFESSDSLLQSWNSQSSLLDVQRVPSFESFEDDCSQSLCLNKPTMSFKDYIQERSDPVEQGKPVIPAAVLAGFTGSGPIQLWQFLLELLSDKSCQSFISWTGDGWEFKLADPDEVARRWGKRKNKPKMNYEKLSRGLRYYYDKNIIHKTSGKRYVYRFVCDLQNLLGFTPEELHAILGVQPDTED
# Outline: as §1
# ETV7 = biological target: T12, ETV7 (Homo sapiens, UniProt Q9Y603 1-341)
# T12 sequence: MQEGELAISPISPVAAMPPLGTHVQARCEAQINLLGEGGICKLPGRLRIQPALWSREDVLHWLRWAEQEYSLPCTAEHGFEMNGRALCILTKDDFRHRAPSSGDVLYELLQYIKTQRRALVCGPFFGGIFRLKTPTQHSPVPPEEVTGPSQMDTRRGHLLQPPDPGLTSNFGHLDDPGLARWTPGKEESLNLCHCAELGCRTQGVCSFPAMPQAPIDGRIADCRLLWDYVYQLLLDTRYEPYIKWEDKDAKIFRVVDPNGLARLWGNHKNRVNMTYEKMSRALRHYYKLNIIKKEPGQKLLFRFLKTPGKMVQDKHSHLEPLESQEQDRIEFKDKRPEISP
# Outline: as §1
# ETV3 = biological target: T13, ETV3 (Homo sapiens, UniProt P41162-2 1-143)
# T13 sequence: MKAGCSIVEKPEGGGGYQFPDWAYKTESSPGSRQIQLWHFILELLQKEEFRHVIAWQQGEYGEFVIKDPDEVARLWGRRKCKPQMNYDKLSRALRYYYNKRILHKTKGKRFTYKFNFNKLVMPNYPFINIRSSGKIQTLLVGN
# Outline: as §1
# ETV6 = ETV6 (Homo sapiens, UniProt P41212 1-452)
# Outline: as §1
# Sequence of ELF4 (Q99607 whole entry): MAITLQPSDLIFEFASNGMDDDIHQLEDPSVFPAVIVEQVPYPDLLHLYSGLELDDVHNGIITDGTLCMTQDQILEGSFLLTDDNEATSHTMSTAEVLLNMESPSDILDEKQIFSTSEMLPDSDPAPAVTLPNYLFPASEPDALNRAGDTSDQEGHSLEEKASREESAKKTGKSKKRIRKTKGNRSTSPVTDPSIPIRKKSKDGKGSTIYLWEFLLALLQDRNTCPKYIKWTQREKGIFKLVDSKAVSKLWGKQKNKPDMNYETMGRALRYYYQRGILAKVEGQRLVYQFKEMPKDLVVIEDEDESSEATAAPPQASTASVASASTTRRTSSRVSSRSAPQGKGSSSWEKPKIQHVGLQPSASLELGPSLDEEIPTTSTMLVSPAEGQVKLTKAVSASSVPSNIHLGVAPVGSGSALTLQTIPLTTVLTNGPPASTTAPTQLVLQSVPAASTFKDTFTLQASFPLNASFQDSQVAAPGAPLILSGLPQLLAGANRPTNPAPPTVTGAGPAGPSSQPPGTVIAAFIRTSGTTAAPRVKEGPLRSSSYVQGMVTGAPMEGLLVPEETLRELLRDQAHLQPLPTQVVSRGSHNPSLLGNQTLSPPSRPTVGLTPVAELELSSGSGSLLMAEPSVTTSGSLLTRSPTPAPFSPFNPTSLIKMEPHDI
# Sequence of ELF1 (P32519 whole entry): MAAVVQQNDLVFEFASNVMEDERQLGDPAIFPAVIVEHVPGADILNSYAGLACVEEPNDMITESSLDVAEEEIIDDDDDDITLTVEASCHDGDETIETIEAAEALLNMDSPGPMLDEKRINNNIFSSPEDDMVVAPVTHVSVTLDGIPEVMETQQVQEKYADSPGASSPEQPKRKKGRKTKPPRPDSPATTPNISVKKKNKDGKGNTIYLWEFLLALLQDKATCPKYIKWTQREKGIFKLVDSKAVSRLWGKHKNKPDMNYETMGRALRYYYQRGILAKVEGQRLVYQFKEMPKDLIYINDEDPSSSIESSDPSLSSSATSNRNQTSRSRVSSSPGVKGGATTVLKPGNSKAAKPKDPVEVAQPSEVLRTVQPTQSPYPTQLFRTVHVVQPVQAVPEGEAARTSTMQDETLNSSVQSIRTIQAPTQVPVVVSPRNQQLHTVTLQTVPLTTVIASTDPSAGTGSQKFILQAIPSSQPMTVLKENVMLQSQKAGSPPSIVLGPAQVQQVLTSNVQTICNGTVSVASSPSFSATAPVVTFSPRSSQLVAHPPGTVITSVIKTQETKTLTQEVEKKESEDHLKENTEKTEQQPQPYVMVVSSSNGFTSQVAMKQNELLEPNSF
# Sequence of ETV6 (P41212 whole entry): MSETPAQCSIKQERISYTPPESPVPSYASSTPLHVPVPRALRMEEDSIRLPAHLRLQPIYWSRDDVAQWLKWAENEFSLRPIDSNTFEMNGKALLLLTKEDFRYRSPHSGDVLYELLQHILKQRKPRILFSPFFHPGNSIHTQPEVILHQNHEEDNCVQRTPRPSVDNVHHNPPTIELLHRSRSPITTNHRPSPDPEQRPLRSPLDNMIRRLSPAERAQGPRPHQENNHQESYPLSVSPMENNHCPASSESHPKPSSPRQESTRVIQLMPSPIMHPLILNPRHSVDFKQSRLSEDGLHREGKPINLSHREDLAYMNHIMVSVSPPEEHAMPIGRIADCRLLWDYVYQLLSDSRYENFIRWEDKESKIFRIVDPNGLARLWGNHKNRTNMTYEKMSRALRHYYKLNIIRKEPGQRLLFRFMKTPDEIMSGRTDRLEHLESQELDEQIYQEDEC
sequence,measurement,setting,value
CTAGAA,binding signal,FLI1,"1.06 fold enrichment (6-mer frequency, TF over GST control)"
same,binding signal,ELK1,"1 fold enrichment (6-mer frequency, TF over GST control)"
same,binding signal,GABPA,"1.05 fold enrichment (6-mer frequency, TF over GST control)"
same,binding signal,ERG,"1.05 fold enrichment (6-mer frequency, TF over GST control)"
same,binding signal,ELF1,"1.04 fold enrichment (6-mer frequency, TF over GST control)"
same,binding signal,ELK3,"1.09 fold enrichment (6-mer frequency, TF over GST control)"
same,binding signal,SPIC,"1.03 fold enrichment (6-mer frequency, TF over GST control)"
same,binding signal,ELF4,"1.05 fold enrichment (6-mer frequency, TF over GST control)"
same,binding signal,ETV2,"1.03 fold enrichment (6-mer frequency, TF over GST control)"
same,binding signal,ELF3,"1.03 fold enrichment (6-mer frequency, TF over GST control)"
same,binding signal,ERF,"1.28 fold enrichment (6-mer frequency, TF over GST control)"
same,binding signal,ETV3L,"1.03 fold enrichment (6-mer frequency, TF over GST control)"
same,binding signal,ETS2,"1.02 fold enrichment (6-mer frequency, TF over GST control)"
same,binding signal,ETV7,"1.02 fold enrichment (6-mer frequency, TF over GST control)"
same,binding signal,ETV3,"1.01 fold enrichment (6-mer frequency, TF over GST control)"
same,binding signal,ETV6,"1.04 fold enrichment (6-mer frequency, TF over GST control)"

# Reference: article PMC7862700, “An all-to-all approach to the identification of sequence-specific readers for epigenetic DNA modifications on cytosine”
